Our source for the binding signal values is article PMC5700166.

What all share (test): protein-binding microarray (PBM); PBM: ~300 nM protein, 6 mM HEPES pH 7.8, 80 mM KCl, 0.5 mM EDTA, 0.5 mM EGTA, 6% glycerol, 35 ng/ul poly-dIdC, 1% milk, 1 h, room temperature; Ap Aiptasia and Nv Nematostella (sea anemones) / Co Capsaspora / Aq Amphimedon (sponge) / Dm Drosophila / Hu human; RHD is the Rel homology domain; high values mean tight binding
Holding throughout (settings): dsDNA, one strand shown

In one test the target is T1, GST-Ap-NF-kB RHD (Exaiptasia pallida (Aiptasia), UniProt A0A913YAJ5 2-422).
T1 sequence: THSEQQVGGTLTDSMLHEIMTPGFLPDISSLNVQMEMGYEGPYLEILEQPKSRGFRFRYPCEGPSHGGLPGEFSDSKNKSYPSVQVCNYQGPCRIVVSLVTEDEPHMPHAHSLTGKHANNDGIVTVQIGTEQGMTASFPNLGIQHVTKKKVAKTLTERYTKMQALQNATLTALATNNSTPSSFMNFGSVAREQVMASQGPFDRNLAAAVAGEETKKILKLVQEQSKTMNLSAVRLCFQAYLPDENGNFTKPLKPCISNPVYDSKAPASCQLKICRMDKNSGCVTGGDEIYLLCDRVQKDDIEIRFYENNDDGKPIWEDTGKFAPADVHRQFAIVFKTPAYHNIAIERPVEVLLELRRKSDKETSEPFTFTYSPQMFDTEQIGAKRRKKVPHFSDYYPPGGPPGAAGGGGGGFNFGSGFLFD

The target in test [1] is T2, GST-Nv-NF-kB (Cys allele) (Nematostella vectensis, UniProt E5G601 2-411).
T2 sequence: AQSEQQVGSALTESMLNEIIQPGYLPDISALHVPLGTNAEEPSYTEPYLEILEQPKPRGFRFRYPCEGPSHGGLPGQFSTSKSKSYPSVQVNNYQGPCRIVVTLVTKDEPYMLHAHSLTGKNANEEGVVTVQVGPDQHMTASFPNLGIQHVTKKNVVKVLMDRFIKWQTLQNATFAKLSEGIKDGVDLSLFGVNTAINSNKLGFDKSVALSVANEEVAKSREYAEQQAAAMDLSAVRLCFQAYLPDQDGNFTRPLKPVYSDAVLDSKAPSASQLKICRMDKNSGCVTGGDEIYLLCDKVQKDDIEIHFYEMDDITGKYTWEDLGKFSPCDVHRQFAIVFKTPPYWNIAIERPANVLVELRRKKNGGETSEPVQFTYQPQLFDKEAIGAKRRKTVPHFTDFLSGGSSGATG

A further test concerns the target T3, GST-Co-NF-kB (Capsaspora owczarzaki, UniProt F1ARL5 200-546).
T3 sequence: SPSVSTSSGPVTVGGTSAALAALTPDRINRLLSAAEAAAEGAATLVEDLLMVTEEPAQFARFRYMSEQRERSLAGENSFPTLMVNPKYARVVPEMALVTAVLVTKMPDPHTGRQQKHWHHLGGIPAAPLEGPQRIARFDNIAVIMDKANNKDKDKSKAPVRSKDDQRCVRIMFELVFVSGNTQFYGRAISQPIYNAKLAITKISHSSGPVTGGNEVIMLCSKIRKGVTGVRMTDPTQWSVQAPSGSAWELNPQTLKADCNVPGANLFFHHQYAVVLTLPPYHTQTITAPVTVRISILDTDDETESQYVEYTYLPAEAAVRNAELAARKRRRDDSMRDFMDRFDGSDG

The target of the next test is T4, GST-Dm-Relish (Drosophila melanogaster, UniProt Q94527 99-473).
T4 sequence: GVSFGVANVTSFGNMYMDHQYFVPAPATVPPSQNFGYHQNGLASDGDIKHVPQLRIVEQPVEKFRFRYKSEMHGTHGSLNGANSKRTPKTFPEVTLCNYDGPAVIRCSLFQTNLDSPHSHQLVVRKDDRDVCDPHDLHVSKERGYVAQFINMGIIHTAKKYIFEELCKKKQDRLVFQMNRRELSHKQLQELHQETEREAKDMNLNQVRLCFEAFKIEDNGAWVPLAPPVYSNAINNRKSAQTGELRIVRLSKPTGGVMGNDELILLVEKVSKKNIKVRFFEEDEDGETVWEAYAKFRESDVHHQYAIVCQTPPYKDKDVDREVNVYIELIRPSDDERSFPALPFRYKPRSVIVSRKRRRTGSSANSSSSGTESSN

The next test addresses T5, GST-Aq-NF-kB (Amphimedon queenslandica, UniProt A9Y5G7 2-389).
T5 sequence: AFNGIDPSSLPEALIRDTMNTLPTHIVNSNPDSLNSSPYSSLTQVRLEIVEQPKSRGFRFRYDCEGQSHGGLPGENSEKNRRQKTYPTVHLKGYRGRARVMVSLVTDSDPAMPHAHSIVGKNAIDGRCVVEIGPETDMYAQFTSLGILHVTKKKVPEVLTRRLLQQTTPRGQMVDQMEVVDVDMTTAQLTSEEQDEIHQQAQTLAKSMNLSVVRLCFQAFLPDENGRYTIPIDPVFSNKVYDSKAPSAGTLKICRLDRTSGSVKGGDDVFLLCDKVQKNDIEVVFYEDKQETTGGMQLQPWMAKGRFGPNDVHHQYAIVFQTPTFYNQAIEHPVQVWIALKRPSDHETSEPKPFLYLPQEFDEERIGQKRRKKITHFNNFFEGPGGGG

For the sequence “CCGATTAACATCAAGGGGGGGGCTGATGTTAATCGGGTCTTGATTCGCTTGACGCTGCTG”, the binding signal with GST-Ap-NF-kB RHD was 5.13 z-score; in test [1], 3.96 z-score; with GST-Co-NF-kB it was 4.65 z-score; with GST-Dm-Relish, 5.21 z-score; with GST-Aq-NF-kB it was 4.89 z-score.
Consider “CCGATTAACATCACTTTACCCCCTGATGTTAATCGGGTCTTGATTCGCTTGACGCTGCTG”, for which the binding signal with GST-Ap-NF-kB RHD was determined as 4.02 z-score; in test [1], 2.61 z-score; with GST-Co-NF-kB it was 6.83 z-score; in the test with GST-Dm-Relish, 2.27 z-score; with GST-Aq-NF-kB, 3.05 z-score.
For “CCGATTAACATCAGGCACTCCCCTGATGTTAATCGGGTCTTGATTCGCTTGACGCTGCTG”, the binding signal in the test with GST-Ap-NF-kB RHD came out at 4.75 z-score; in test [1], 3.18 z-score; with GST-Co-NF-kB, 2.45 z-score; in the test with GST-Dm-Relish, 3.63 z-score; with GST-Aq-NF-kB it was 4.71 z-score.
In the case of “CCGATTAACATCAGAAATCTCCCTGATGTTAATCGGGTCTTGATTCGCTTGACGCTGCTG”, the binding signal with GST-Ap-NF-kB RHD was 3.4 z-score; in test [1] it was 5.21 z-score; with GST-Co-NF-kB, 2.43 z-score; in the test with GST-Dm-Relish, 1.79 z-score; with GST-Aq-NF-kB, 5.79 z-score.
As to “CCGATTAACATCAGATCTTCCCCTGATGTTAATCGGGTCTTGATTCGCTTGACGCTGCTG”, the binding signal amounted to 4.63 z-score in the test with GST-Ap-NF-kB RHD; 6.25 z-score in test [1]; 7.3 z-score with GST-Co-NF-kB; 4.83 z-score with GST-Dm-Relish; 6.29 z-score with GST-Aq-NF-kB.
Take “CCGATTAACATCAGGGAATGCCATGATGTTAATCGGGTCTTGATTCGCTTGACGCTGCTG”: the binding signal stood at 1.69 z-score in the test with GST-Ap-NF-kB RHD; 2.76 z-score in test [1]; 1.43 z-score with GST-Co-NF-kB; 2.52 z-score with GST-Dm-Relish; 3.45 z-score in the test with GST-Aq-NF-kB.
Regarding “CCGATTAACATCAAGGTAATCCCTGATGTTAATCGGGTCTTGATTCGCTTGACGCTGCTG”, the binding signal with GST-Ap-NF-kB RHD was 4.1 z-score; in test [1], 2.08 z-score; with GST-Co-NF-kB, 1.06 z-score; with GST-Dm-Relish it was 5.22 z-score; in the test with GST-Aq-NF-kB, 3.95 z-score.
In the case of “CCGATTAACATCAAGGGGTCCCCTGATGTTAATCGGGTCTTGATTCGCTTGACGCTGCTG”, the binding signal with GST-Ap-NF-kB RHD was 5.55 z-score; in test [1], 3.3 z-score; with GST-Co-NF-kB, 1.66 z-score; in the test with GST-Dm-Relish, 6.15 z-score; with GST-Aq-NF-kB, 4.02 z-score.
Consider “CCGATTAACATCAGAACATTCCCTGATGTTAATCGGGTCTTGATTCGCTTGACGCTGCTG”, for which the binding signal with GST-Ap-NF-kB RHD was 2.94 z-score; in test [1], 4.14 z-score; with GST-Co-NF-kB it was 2.6 z-score; with GST-Dm-Relish, 1.97 z-score; with GST-Aq-NF-kB it was 5 z-score.
Take “CCGATTAACATCAGGGGGGCACCTGATGTTAATCGGGTCTTGATTCGCTTGACGCTGCTG”: the binding signal in the test with GST-Ap-NF-kB RHD worked out at 4.84 z-score; in test [1] it was 3.13 z-score; in the test with GST-Co-NF-kB it was 3.02 z-score; in the test with GST-Dm-Relish, 3.62 z-score; in the test with GST-Aq-NF-kB it was 4.5 z-score.
For “CCGATTAACATCAGGGAAATAAATGATGTTAATCGGGTCTTGATTCGCTTGACGCTGCTG”, the binding signal with GST-Ap-NF-kB RHD amounted to 2.39 z-score; in test [1] it was 4.44 z-score; with GST-Co-NF-kB, 4.38 z-score; with GST-Dm-Relish it was 2.1 z-score; with GST-Aq-NF-kB, 4.44 z-score.
Regarding “CCGATTAACATCACGGACTCCCCTGATGTTAATCGGGTCTTGATTCGCTTGACGCTGCTG”, the binding signal with GST-Ap-NF-kB RHD was 5.18 z-score; in test [1], 3.32 z-score; with GST-Co-NF-kB, 3.37 z-score; with GST-Dm-Relish, 6.19 z-score; in the test with GST-Aq-NF-kB it was 4.33 z-score.
“CCGATTAACATCACCGATTTCCCTGATGTTAATCGGGTCTTGATTCGCTTGACGCTGCTG”: the binding signal was 2.92 z-score with GST-Ap-NF-kB RHD; 3.79 z-score in test [1]; 3.27 z-score in the test with GST-Co-NF-kB; 2 z-score with GST-Dm-Relish; 2.57 z-score with GST-Aq-NF-kB.
As to “CCGATTAACATCAGAAGTTCCCATGATGTTAATCGGGTCTTGATTCGCTTGACGCTGCTG”, the binding signal with GST-Ap-NF-kB RHD is 2.2 z-score; in test [1], 2.3 z-score; with GST-Co-NF-kB, 2.44 z-score; with GST-Dm-Relish, 3.27 z-score; with GST-Aq-NF-kB it was 2.82 z-score.
